Where a name gives a salt, the structure may show the parent alone.
Tests used:
Details in all cases: treatment time: 24 h
A549-ACTB-RAB5A [1] = assay: lowest phenotypically active concentration; higher = less potent
How it was run: (§1)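 Live-cell features were measured per well and normalised to solvent control wells after fifteen gene-edited A549, HepG2 and WPMY1 reporter lines had been treated for 24 h at 0.3, 1, 3 or 9 µM in four wells each. A condition was deviating when ≥3 of 4 wells sat beyond the 95th percentile of control Euclidean distances. It was reproducible when the median replicate Pearson correlation exceeded the 95th percentile of non-replicates. Phenotypic activity demanded both.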

A549-CANX-COX4 [2] = assay: as above
How it was run: as §1

A549-GM130-SQSTM1 [3] = assay: as above
How it was run: as §1

A549-TP53BP1-CLTA [4] = assay: as above
How it was run: as §1

A549-TUBA1B-RELA [5] = assay: as above
How it was run: as §1

A549-ACTB-RAB5A [6] = assay: phenotypically active (imaging signature differs from DMSO and reproducible) at any of 0.3-9 uM (binary (1 = active, 0 = inactive)); higher = active
How it was run: as §1

A549-CANX-COX4 [7] = assay: as above
How it was run: as §1

A549-GM130-SQSTM1 [8] = assay: as above
How it was run: as §1

A549-TP53BP1-CLTA [9] = assay: as above
How it was run: as §1

A549-TUBA1B-RELA [10] = assay: as above
How it was run: as §1

HepG2-ACTB-RAB5A = assay: as above
How it was run: as §1

HepG2-CANX-COX4 = assay: as above
How it was run: as §1

HepG2-GM130-SQSTM1 = assay: as above
How it was run: as §1

HepG2-TP53BP1-CLTA = assay: as above
How it was run: as §1

HepG2-TUBA1B-RELA = assay: as above
How it was run: as §1

WPMY1-ACTB-RAB5A = assay: as above
How it was run: as §1

WPMY1-CANX-COX4 = assay: as above
How it was run: as §1

WPMY1-GM130-SQSTM1 = assay: as above
How it was run: as §1

WPMY1-TP53BP1-CLTA = assay: as above
How it was run: as §1

WPMY1-TUBA1B-RELA = assay: as above
How it was run: as §1

Row | SMILES | lowest phenotypically active concentration (A549-ACTB-RAB5A [1]) | lowest phenotypically active concentration (A549-CANX-COX4 [2]) | lowest phenotypically active concentration (A549-GM130-SQSTM1 [3]) | lowest phenotypically active concentration (A549-TP53BP1-CLTA [4]) | lowest phenotypically active concentration (A549-TUBA1B-RELA [5]) | phenotypically active (A549-ACTB-RAB5A [6]) | phenotypically active (A549-CANX-COX4 [7]) | phenotypically active (A549-GM130-SQSTM1 [8]) | phenotypically active (A549-TP53BP1-CLTA [9]) | phenotypically active (A549-TUBA1B-RELA [10]) | phenotypically active (HepG2-ACTB-RAB5A) | phenotypically active (HepG2-CANX-COX4) | phenotypically active (HepG2-GM130-SQSTM1) | phenotypically active (HepG2-TP53BP1-CLTA) | phenotypically active (HepG2-TUBA1B-RELA) | phenotypically active (WPMY1-ACTB-RAB5A) | phenotypically active (WPMY1-CANX-COX4) | phenotypically active (WPMY1-GM130-SQSTM1) | phenotypically active (WPMY1-TP53BP1-CLTA) | phenotypically active (WPMY1-TUBA1B-RELA)
1 | CC(C)c1cc(-c2n[nH]c(=O)n2-c2ccc3c(ccn3C)c2)c(O)cc1O [ganetespib] | ≤ 0.3 µM | ≤ 0.3 µM | ≤ 0.3 µM | ≤ 0.3 µM | ≤ 0.3 µM | 1 (active) | 1 (active) | 1 (active) | 1 (active) | 1 (active) | 1 (active) | 1 (active) | 1 (active) | 1 (active) | 1 (active) | 1 (active) | 1 (active) | 1 (active) | 1 (active) | 1 (active)
2 | CCc1cc(-c2n[nH]c(C)c2-c2ccc3c(c2)OCCO3)c(O)cc1O | 3 µM | 3 µM | 3 µM | 3 µM | 3 µM | 1 (active) | 1 (active) | 1 (active) | 1 (active) | 1 (active) | 1 (active) | 1 (active) | 1 (active) | 1 (active) | 1 (active) | 1 (active) | 1 (active) | 1 (active) | 1 (active) | 1 (active)
3 | Cc1cc(Nc2cc(C)c(C#N)c(NC(C)CCCC(C)(C)O)n2)n[nH]1 (stereo not given) [TC-A 2317 hydrochloride] | 1 µM | 1 µM | 1 µM | 1 µM | 1 µM | 1 (active) | 1 (active) | 1 (active) | 1 (active) | 1 (active) | 1 (active) | 1 (active) | 1 (active) | 1 (active) | 1 (active) | 1 (active) | 1 (active) | 1 (active) | 1 (active) | 1 (active)
4 | COc1cc(N2CCC(N3CCN(C)CC3)CC2)ccc1Nc1ncnc(Nc2ccccc2S(=O)(=O)C(C)C)n1 | 3 µM | 9 µM | 3 µM | 9 µM | 9 µM | 1 (active) | 1 (active) | 1 (active) | 1 (active) | 1 (active) | 1 (active) | 1 (active) | 1 (active) | 1 (active) | 1 (active) | 1 (active) | 1 (active) | 1 (active) | 1 (active) | 1 (active)
5 | Nc1ccn([C@@H]2O[C@H](CO)[C@@H](O)[C@@H]2O)c(=O)n1 [cytarabine] | ≤ 0.3 µM | ≤ 0.3 µM | ≤ 0.3 µM | ≤ 0.3 µM | ≤ 0.3 µM | 1 (active) | 1 (active) | 1 (active) | 1 (active) | 1 (active) | 1 (active) | 1 (active) | 1 (active) | 1 (active) | 1 (active) | 1 (active) | 1 (active) | 1 (active) | 1 (active) | 1 (active)
6 | Clc1ccc(C2(c3ccc(-c4cn[nH]c4)cc3)CCNCC2)cc1 | ≤ 0.3 µM | ≤ 0.3 µM | ≤ 0.3 µM | ≤ 0.3 µM | ≤ 0.3 µM | 1 (active) | 1 (active) | 1 (active) | 1 (active) | 1 (active) | 1 (active) | 1 (active) | 1 (active) | 1 (active) | 1 (active) | 1 (active) | 1 (active) | 1 (active) | 1 (active) | 1 (active)
7 | Oc1ccc(-c2nc(-c3ccc(F)cc3)c(-c3ccncc3)[nH]2)cc1 | 3 µM | 3 µM | 9 µM | 1 µM | 3 µM | 1 (active) | 1 (active) | 1 (active) | 1 (active) | 1 (active) | 1 (active) | 1 (active) | 1 (active) | 1 (active) | 1 (active) | 1 (active) | 1 (active) | 1 (active) | 1 (active) | 1 (active)
8 | COC(=O)Nc1nc2ccc(C(=O)c3cccs3)cc2[nH]1 [Nocodazole] | ≤ 0.3 µM | ≤ 0.3 µM | ≤ 0.3 µM | ≤ 0.3 µM | ≤ 0.3 µM | 1 (active) | 1 (active) | 1 (active) | 1 (active) | 1 (active) | 1 (active) | 1 (active) | 1 (active) | 1 (active) | 1 (active) | 1 (active) | 1 (active) | 1 (active) | 1 (active) | 1 (active)
9 | COc1c(Nc2cc(C)[nH]n2)nc(Sc2ccc(S(=O)(=O)Cc3cccc([N+](=O)[O-])c3F)cc2F)nc1N1CCOCC1 [Centrinone] | 3 µM | 3 µM | 1 µM | 3 µM | 3 µM | 1 (active) | 1 (active) | 1 (active) | 1 (active) | 1 (active) | 1 (active) | 1 (active) | 1 (active) | 1 (active) | 1 (active) | 1 (active) | 1 (active) | 1 (active) | 1 (active) | 1 (active)
10 | CO[C@@H]1[C@H](N(C)C(=O)c2ccccc2)C[C@H]2O[C@]1(C)n1c3ccccc3c3c4c(c5c6ccccc6n2c5c31)C(=O)NC4 | ≤ 0.3 µM | ≤ 0.3 µM | ≤ 0.3 µM | ≤ 0.3 µM | ≤ 0.3 µM | 1 (active) | 1 (active) | 1 (active) | 1 (active) | 1 (active) | 1 (active) | 1 (active) | 1 (active) | 1 (active) | 1 (active) | 1 (active) | 1 (active) | 1 (active) | 1 (active) | 1 (active)
11 | COCC(=O)O[C@]1(CCN(C)CCCc2nc3ccccc3[nH]2)CCc2cc(F)ccc2[C@@H]1C(C)C [mibefradil] | 3 µM | 9 µM | 3 µM | 9 µM | 3 µM | 1 (active) | 1 (active) | 1 (active) | 1 (active) | 1 (active) | 1 (active) | 1 (active) | 1 (active) | 1 (active) | 1 (active) | 1 (active) | 1 (active) | 1 (active) | 1 (active) | 1 (active)
12 | COc1cc([C@@H]2c3cc4c(cc3[C@@H](O[C@@H]3O[C@@H]5CO[C@@H](c6cccs6)O[C@H]5[C@H](O)[C@H]3O)[C@H]3COC(=O)[C@H]23)OCO4)cc(OC)c1O [teniposide] | ≤ 0.3 µM | ≤ 0.3 µM | ≤ 0.3 µM | ≤ 0.3 µM | ≤ 0.3 µM | 1 (active) | 1 (active) | 1 (active) | 1 (active) | 1 (active) | 1 (active) | 1 (active) | 1 (active) | 1 (active) | 1 (active) | 1 (active) | 1 (active) | 1 (active) | 1 (active) | 1 (active)
13 | COc1ccc(-c2ccc3ncc4c(c3c2)n(-c2ccc(N3CCNCC3)c(C(F)(F)F)c2)c(=O)n4C)cn1 | ≤ 0.3 µM | ≤ 0.3 µM | ≤ 0.3 µM | ≤ 0.3 µM | ≤ 0.3 µM | 1 (active) | 1 (active) | 1 (active) | 1 (active) | 1 (active) | 1 (active) | 1 (active) | 1 (active) | 1 (active) | 1 (active) | 1 (active) | 1 (active) | 1 (active) | 1 (active) | 1 (active)
14 | CC(=O)O[C@@]12CO[C@@H]1C[C@H](O)[C@@]1(C)C(=O)[C@H](O)C3=C(C)[C@@H](OC(=O)[C@H](O)[C@@H](NC(=O)OC(C)(C)C)c4ccccc4)C[C@](O)([C@@H](OC(=O)c4ccccc4)[C@H]21)C3(C)C [Docetaxel] | ≤ 0.3 µM | ≤ 0.3 µM | ≤ 0.3 µM | ≤ 0.3 µM | ≤ 0.3 µM | 1 (active) | 1 (active) | 1 (active) | 1 (active) | 1 (active) | 1 (active) | 1 (active) | 1 (active) | 1 (active) | 1 (active) | 1 (active) | 1 (active) | 1 (active) | 1 (active) | 1 (active)
15 | Cc1ccc(C(=O)N(CCCN)[C@@H](c2oc3cc(Cl)ccc3c(=O)c2Cc2ccccc2)C(C)C)cc1 | ≤ 0.3 µM | ≤ 0.3 µM | ≤ 0.3 µM | ≤ 0.3 µM | ≤ 0.3 µM | 1 (active) | 1 (active) | 1 (active) | 1 (active) | 1 (active) | 1 (active) | 1 (active) | 1 (active) | 1 (active) | 1 (active) | 1 (active) | 1 (active) | 1 (active) | 1 (active) | 1 (active)
16 | CS(=O)(=O)c1cccc(CNc2nc(Nc3ccc4c(c3)CCC(=O)N4)ncc2C(F)(F)F)c1 | 3 µM | 3 µM | 3 µM | 3 µM | 3 µM | 1 (active) | 1 (active) | 1 (active) | 1 (active) | 1 (active) | 1 (active) | 1 (active) | 1 (active) | 1 (active) | 1 (active) | 1 (active) | 1 (active) | 1 (active) | 1 (active) | 1 (active)
